The values below come from PubChem BioAssay (NCI).

The structures appear in SMILES notation. Values joined by “and” are separate entries in the source; they are usually repeats but may differ in a detail not shown here. Equal entries are not always repeated. About 83,000 compounds went through this panel and 20% of them were active in at least one assay; those are over-represented in the sample as a whole.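 Treatment: one concentration, 48 hours, 96-well format. Scoring: percent growth, with anything below 10 considered active.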 Values without a mark were called inactive. Active and inactive are the calls of the source.

The first assay deals with MCF7 breast. As to the kind of experiment: NCI-60 one-dose screen, 48 h (100 = growth as untreated, 0 = no growth, -100 = all killed). Particulars: 0.01 µM. The method, then: Growth inhibition of the MCF7 human tumor cell line is measured as a screen for anti-cancer activity. Cells are grown in 96 well plates and exposed to the test compound for 48 hours. Compounds are tested at a single concentration, which is 10^-5 M for most compounds. The reported endpoint is percent growth (GI% or GIPRCNT), where numbers from 0 - 100% represent growth inhibition, and numbers from -100% - 0 represent cell death. For example, a value of 40 represents 60% growth inhibition. A value of 0 means no net growth occurred over the course of the experiment. A value of -40 indicates 40% of cells at the beginning of the experiment died by the end of the experiment. A value of -100 means all cells are dead at the end of the experiment.
NCI-60 Human Tumor Cell Lines Screen was performed using the standard one-dose NCI protocol, which is described in more detail at https://dtp.cancer.gov/discovery_development/nci-60/default.htm.
Compounds with GIPRCNT values below 10 were considered active. Activity score was based on GIPRCNT using the following formula: […]
Score is 0 for GIPRCNT values of 100 or above, 50 for GIPRCNT values of 0, and 100 for GIPRCNT values of -100.
As to `CC(=O)O[C@H]1C(=O)[C@@]2(C)[C@H]([C@H](OC(=O)c3ccccc3)[C@]3(O)C[C@H](OC(=O)[C@H](O)[C@@H](NC(=O)c4ccccc4)c4ccccc4)C(C)=C1C3(C)C)[C@]1(OC(C)=O)CO[C@@H]1C[C@@H]2O`, the growth is 8.89% (active).

The same assay, now with this note: 2.5 µM.
As to `CC(=O)O[C@H]1C(=O)[C@@]2(C)[C@H]([C@H](OC(=O)c3ccccc3)[C@]3(O)C[C@H](OC(=O)[C@H](O)[C@@H](NC(=O)c4ccccc4)c4ccccc4)C(C)=C1C3(C)C)[C@]1(OC(C)=O)CO[C@@H]1C[C@@H]2O`, the growth was 14.3%.

The same assay, now with this note: 5 µM.
Regarding `CC(=O)O[C@H]1C(=O)[C@@]2(C)[C@H]([C@H](OC(=O)c3ccccc3)[C@]3(O)C[C@H](OC(=O)[C@H](O)[C@@H](NC(=O)c4ccccc4)c4ccccc4)C(C)=C1C3(C)C)[C@]1(OC(C)=O)CO[C@@H]1C[C@@H]2O`, the growth was 15.4%.

Staying with this assay, now noted: 10 µM.
As to `Cn1c2nc3ccccc3c-2nc2ccccc21`, the growth is 77.3% and 67.5%.

Turning to `CC(=O)O[C@H]1C(=O)[C@@]2(C)[C@H]([C@H](OC(=O)c3ccccc3)[C@]3(O)C[C@H](OC(=O)[C@H](O)[C@@H](NC(=O)c4ccccc4)c4ccccc4)C(C)=C1C3(C)C)[C@]1(OC(C)=O)CO[C@@H]1C[C@@H]2O`, the growth was 15.4% and 15.3%.

As for `CCC(C)(c1ccc(O)c(C)c1)c1ccc(O)c(C)c1`, the growth is 111%.

Consider `Nc1nc(N)c2cc(Sc3ccc4ccccc4c3)ccc2n1`, for which the growth is 25.2%.

On to `O=C(CNS(=O)(=O)Cc1ccccc1)NNc1ccccc1`, for which the growth was 76.5%.

Consider `CN(C)CCNc1cccc2sc3ccc(O)cc3c(=O)c12`, for which the growth was 27.8%.

For the compound `O=Nc1ccc(Nc2ccccc2)cc1`, the growth was 67.2%.

`CC[C@@]1(OC(=O)CN(C)C)C(=O)OCc2c1cc1n(c2=O)Cc2cc3c(N)cccc3nc2-1`: the growth was -1.34% (active).

Consider `O=C1c2cccc3cc([N+](=O)[O-])cc(c23)C(=O)N1CCN1CCCC1`, for which the growth is 1.22% (active).

Consider `COc1ccc(N)c2c1C(=O)c1ccccc1C2=O`, for which the growth is 95.2%.

`Cn1ncc2cc3c(Nc4ccc(Cl)cc4)cccc3nc21`: the growth was 86.8%.

Take `N#CC(=C1C=CC(=NO)C=C1)c1ccccc1`: the growth is 8.32% (active).

In the case of `COc1ccc2c(c1)[nH]c1c(/C=C/c3ccccc3)nccc12`, the growth is 65.7%.

In the case of `COc1ccc2oc(-c3ccc(Cl)cc3)c(N3CCN(C)CC3)c2c1`, the growth is -75.8% (active).

On to `N#C/C(=C/N1C(=O)/C(=C/c2ccc([N+](=O)[O-])cc2)SC1=S)c1nc2ccccc2s1`, for which the growth was 60.7%.

`CN(CC(=O)O)c1ccc(/C=C/c2ccnc3ccccc23)cc1`: the growth was 31.8%.

With `O=C1c2ccccc2CCC1(Br)Br`, the growth was 21.6%.

`S=P(N1CC1)(N1CC1)N1CC1`: the growth was 69.5%.

Regarding `ClCCn1c(CCl)nc2ccc(Cl)cc21`, the growth was -6.55% (active).

As to `O=c1[nH]cc(/C=N\Nc2ccccc2)c(=O)[nH]1`, the growth was 56.1%.

Consider `O=C(O)c1ccccc1.[Ag]`, for which the growth was 96.4%.

Take `COc1ccc(C(C#N)=C2C=CC(=NO)C=C2)cc1`: the growth is 14.1%.

In the case of `O=[N+]([O-])c1cc(S(=O)(=O)Nc2ccccc2)ccc1Cl`, the growth is 84%.

As to `Cc1c(-c2ccccc2)[nH]c2ccccc12`, the growth is 79.7%.

Regarding `NCc1c(O)ccc2ccccc12`, the growth is 95.3%.

As to `O=C1C=CC(=O)N1c1ccc(N2C(=O)C=CC2=O)cc1`, the growth is 97%.

With `O=C1C(Cl)=C(Cl)C(Cl)(Cl)C(Cl)C1(Cl)Cl` (stereo not given), the growth is 96.8%.

In the case of `O=S(=O)(c1cc(Cl)ccc1O)c1cc(Cl)ccc1O`, the growth is 92.9%.

For `S=C1SCN(CCc2ccccc2)CN1CCc1ccccc1`, the growth is 40.7%.

As to `O=C(NC(=S)Nc1ccccn1)c1ccccc1`, the growth was 24.3%.

As for `CCOC(=O)[C@]1(Br)CC[C@@]1(Br)C(=O)OCC`, the growth was 93.4%.

Still in this assay, the particulars now being: 25 µM.
Turning to `CO[C@@]12[C@H](COC(N)=O)C3=C(C(=O)C(C)=C(N)C3=O)N1C[C@@H]1N[C@@H]12`, the growth was -17.6% (active) and -61.3% (active).

The same assay, now with this note: 100 µM.
Consider `O=C(CCc1ccccc1)ON1C(=S)C(c2ccccc2)(c2ccccc2)N=C1Sc1ccccc1`, for which the growth was 1.09% (active) and 4.44% (active).

Regarding `S=P(N1CC1)(N1CC1)N1CC1`, the growth is 29.3%.

`C=C(C)[C@@H]1CCc2c(O)c(O)c(=O)cc(C)c2C1`: the growth was -84.1% (active) and -67.9% (active).

`Clc1c(Cl)c(Cl)c2c(nnn2C2CCCO2)c1Cl` (stereo not given): the growth is 3.55% (active) and -84.2% (active).

On to `COc1cc2c(cc1C[N+](C)(C)CSc1ccccc1)-c1ccccc1CC2`, for which the growth was -75.8% (active) and -73.3% (active).
